HT1080 IDH1KD tx – qHTS for induction of synthetic lethality in tumor cells producing 2HG: qHTS for the HT-1080-IDH1KD cell line; HT-1080 IDH1 knockdown viability, ATP luminescence, 48 h; actives 2% (n = 360,000); AID 686971, 2013; Potency, µM (top dose mostly 46.1 µM), most hits filed as cytotoxic
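Viability of IDH1-knockdown HT-1080 fibrosarcoma cells was assessed by CellTiter-Glo after 48 h at 37 °C with titrated compound; concentration-effect curves were classified by fit quality and response size.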
KB-3-1 cytotox – qHTS assay for MDR1-selective chemotherapeutics: Primary screen using the parental adenocarcinoma cell KB-3-1; KB-3-1 viability, CellTiter-Glo ATP luminescence, 72 h; Potency, µM (highest dose often 46.1 µM), hits mostly cytotoxic; actives 1.4% (n = 400,000); further: nearly all actives have a fitted effect of over 60% in size
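Parental KB-3-1 adenocarcinoma cells in phenol-red-free DMEM with 10% FBS were pin-treated with compounds at several concentrations, incubated 72 h at 37 °C, and viability read by CellTiter-Glo luminescence; concentration-effect curves were fitted after normalization.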
KB-V1 MDR tox – qHTS assay for MDR1-selective chemotherapeutics: Primary screen using the drug-selected MDR subline cells KB-V1 | KB-V1 MDR cells viability, CellTiter-Glo, 72 h | Potency, µM (series often up to 46.1 µM), hits mostly cytotoxic | actives 3.4% (n = 400,000); further: nearly all actives have a fitted effect of over 60% in size
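Cytotoxicity toward P-gp-expressing KB-V1 cells was determined as loss of CellTiter-Glo luminescence after 72 h at 37 degrees C. Compounds were tested in quantitative HTS format across a concentration range, with curves fitted to normalized data.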
TDP1 cell noCPT – qHTS for Inhibitors of human tyrosyl-DNA phosphodiesterase 1 (TDP1): qHTS in cells in absence of CPT; DT40 Tdp1-/- hTDP1 cells, no CPT, ATP luminescence, 48 h; Potency, µM (doses to about 46.2 µM), usual class: inhibitors; actives 15% (n = 420,000); AID 686978, 2013; further: nearly all actives have a fitted effect of over 55% in size
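A cellular qHTS used chicken DT40 cells lacking endogenous Tdp1 but carrying stably transfected human TDP1. Compounds were applied without camptothecin, and cell growth kinetics were judged by ATP-dependent luminescence after ≥48 hr.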
HT1080-NT tox – qHTS for induction of synthetic lethality in tumor cells producing 2HG: qHTS for the HT-1080-NT fibrosarcoma cell line | HT-1080-NT fibrosarcoma viability, CellTiter-Glo ATP luminescence, 48 h | Potency, µM (series often up to 46.1 µM), actives largely listed as cytotoxic | actives 1.6% (n = 360,000);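 further: NT is the 2HG producing partner of a matched IDH1 knockdown line; nearly all actives have a fitted effect of over 55% in size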
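Luminescent CellTiter-Glo readout after 48 hours of compound exposure at 37 degrees C defined viability of HT-1080-NT cells. Activity was normalized to DMSO wells and cell-free media wells; concentration-response curves were fitted and assigned curve classes.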
TDP1 cell CPT – qHTS for Inhibitors of human tyrosyl-DNA phosphodiesterase 1 (TDP1): qHTS in cells in presence of CPT | chicken DT40 Tdp1-/-;hTDP1 cells + 20 nM CPT, ATP luminescence, 48 h | Potency, µM (highest dose often 46.2 µM), actives largely listed as inhibitors | actives 12% (n = 420,000); further: nearly all actives have a fitted effect of over 55% in size
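Chicken DT40 Tdp1-/- cells complemented with human TDP1, 400 cells/well, exposed to compounds plus 20 nM camptothecin for at least 48 h at 37 C; viability read as ATP content by CellTiter-Glo luminescence.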
Hits are given with their value; n = inactive; u = inconclusive; x = no result shown; [ ] = remark or other dose. The list is not random: actives were taken first. Their share in the collection is about 19%. The call rests on the fitted dose curve; in most records, active means well fitted curve in the direction sought with a large enough effect; inconclusive means small, poorly fitted or top-dose-only effect, or another doubt; inactive means no such curve, though single readings can be large; an effect the other way counts as inactive or inconclusive.

SMILES	HT1080 IDH1KD tx	KB-3-1 cytotox	KB-V1 MDR tox	TDP1 cell noCPT	HT1080-NT tox	TDP1 cell CPT
COc1ccc(-n2c(=O)c(-c3cccc(C#N)c3)nc3cnc(N4CCNCC4)nc32)cc1	x	x	x	n	x	n
COc1cc(NC(=O)c2ccccc2[N+](=O)[O-])ccc1NC(=O)c1cc2ccccc2o1	n	n	n	8.2µM	n	16.4µM
CCOC(=O)C(C)Sc1nc(-c2ccccc2Cl)cc(-c2ccccc2)c1C#N (configuration not stated)	x	n	n	u	x	13µM
N/C(=N\OC(=O)c1cccc2ccccc12)c1ccncc1	n	n	n	n	n	n
CC(C)OCCCNC(=O)Cn1c(-c2cccs2)cc2cc(F)ccc21	x	n	n	u	x	u
COC(=O)c1nn(C)c(=O)[nH]c1=O	n	n	n	n	n	n
CCOC(=O)C(=Cc1ccc(-c2ccsc2C(=O)OC)o1)C(=O)OCC	u	u	u	u	n	26µM
COc1ccc(Cl)cc1NC(=O)CSc1nc(-c2ccco2)cc(C(F)(F)F)n1	x	x	x	16.4µM	x	18.4µM
O=C(COc1cccc(C(F)(F)F)c1)Nc1ccc(S(=O)(=O)N2CCCCC2)cc1	n	n	n	26µM	n	u
C/C(=N/NC(=O)CNC(=O)Cc1ccccc1)c1ccc(Cl)cc1	n	n	n	n	n	n
CCOC(=O)/C(=C\c1cccc(O)c1)c1nc2sc(C)c(C)c2c(=O)[nH]1	u	u	u	23µM	u	9.2µM
Cc1cc2nc(-c3ccccc3)c(CC3CCCCC3)n2c(C)c1Br	u	n	n	15µM	n	23µM
CCCCCN1C(C(=O)c2ccccc2)=C(NC(=O)c2ccc(C)cc2)c2ccccc2S1(=O)=O	x	u	n	16.4µM	x	18.4µM
CCC(O)CNC(=O)c1cnn(-c2ncc3c(n2)-c2ccccc2CCC3)c1C1CC1 (configuration not stated)	x	x	x	u	x	n
COc1ccc(S(=O)(=O)c2cnc3cc(OC)c(OC)cc3c2N2CCCC(C)C2)cc1 (configuration not stated)	x	u	n	u	x	u
COc1cccc(CNC(=O)[C@H](C)NC(=O)N2CC(=O)Nc3ccccc32)c1	n	n	n	n	n	n
CN(C)S(=O)(=O)c1cccc(C(=O)Nc2cc(Cl)cc(Cl)c2)c1	u	n	u	18µM	u	u
O=[N+]([O-])c1cc(CN2CCN(c3ccccc3)CC2)c(O)c2ncccc12	u	u	u	4.11µM	u	2.06µM
Cc1cc(C)c(NC(=O)CNC(=O)COC(=O)/C=C/c2cccs2)c(C)c1	n	n	n	n	n	n
